Drawing on PubChem BioAssay (NCI), this text covers growth for 40 compounds.

Compounds without any hit were thinned out: in the full panel of roughly 83,000, 20% have a hit.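 Cells were grown in 96-well plates and exposed to the test compound at a single concentration for 48 hours; results are reported as percent growth, with values below 10 considered active.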 Activity calls are given as the source filed them.

This experiment concerns SR leukemia. Kind of experiment: NCI-60 one-dose screen, 48 h (100 = growth as untreated, 0 = no growth, -100 = all killed). The conditions noted are these: 10 µM. The protocol:
Growth inhibition of the SR human tumor cell line is measured as a screen for anti-cancer activity. Cells are grown in 96 well plates and exposed to the test compound for 48 hours. Compounds are tested at a single concentration, which is 10^-5 M for most compounds. The reported endpoint is percent growth (GI% or GIPRCNT), where numbers from 0 - 100% represent growth inhibition, and numbers from -100% - 0 represent cell death. For example, a value of 40 represents 60% growth inhibition. A value of 0 means no net growth occurred over the course of the experiment. A value of -40 indicates 40% of cells at the beginning of the experiment died by the end of the experiment. A value of -100 means all cells are dead at the end of the experiment.
NCI-60 Human Tumor Cell Lines Screen was performed using the standard one-dose NCI protocol, which is described in more detail at https://dtp.cancer.gov/discovery_development/nci-60/default.htm.
Compounds with GIPRCNT values below 10 were considered active. Activity score was based on GIPRCNT using the following formula: […]
Score is 0 for GIPRCNT values of 100 or above, 50 for GIPRCNT values of 0, and 100 for GIPRCNT values of -100.
On to `Cc1cc(Nc2cccc(F)c2)nc(NCc2ccccc2)n1`, for which the growth is 23% (inactive).
The same measure for `COc1cccc(C(=O)NNc2nc(N3CCOCC3)nc(N3CCN(C(c4ccccc4)c4ccccc4)CC3)n2)c1`: 65.6% (inactive).
Turning to `COc1ccc(Cn2cc3c(c2-c2cc(OC)c(OC)c(OC)c2)CCc2cnoc2-3)cc1N`, the growth was 14.8% (inactive).
The same measure for `Cc1cn(C(=O)/C(Cl)=C(/Cl)C(=O)O)c2ccccc12`: 101% (inactive); for `COc1ccccc1CNCCCN1C(=O)c2ccc3c4c(ccc(c24)C1=O)C(=O)N(CCCNCCNCCCN)C3=O`: 13.6% (inactive); for `COc1ccc(-c2nsc3c2NC(=O)CC3c2cccc(Cl)c2)cc1` (stereo not given): 7.99% (active).
Then `CCOC(=O)c1c(C(F)(F)F)n([O-])c2ccc(OC)cc2[n+]1=O`, with -13.3% (active).
For the compound `CC1(C)Cc2c(cn(Cc3ccccc3)c2-c2ccccc2)-c2oncc21`, the growth was 86.8% (inactive).
With `CC(C)(C)CC(C)(C)c1ccc(O)c(Cc2ccc(Cl)cc2Cl)c1`, the growth was -57.5% (active).
The same measure for `CCc1ccc(Nc2cc(C)nc3nc(C)nn23)cc1`: -20.9% (active).
The same measure for `CCCCCCOc1ccc(/C=C/C(=O)c2ccc(B(O)O)cc2)cc1`: 48.4% (inactive).
The same measure for `O=C(/C=C/c1nnc2n(Cc3ccccc3)c(=O)c3c4c(sc3n12)CCCC4)c1ccccc1`: -5.47% (active); for `N=C(N)c1ccc(-c2ccc(-c3ccccc3)s2)cc1F`: -11.6% (active).
For the compound `COc1ccc(-c2nnc(SCC(=O)c3ccccc3)o2)cc1`, the growth was 100% (inactive).
The same measure for `CCCCN(CCCC)c1ccc(C(=NC(C)CCCN(CC)CC)c2ccc(N(C)C)cc2)cc1` (stereo not given): -26.2% (active).
The same measure for `CCCCCCCCCCCCCCCCn1cc[n+](C)c1`: 15.2% (inactive).
In the case of `O=C(/C=C/c1ccc(Cl)cc1)c1ccc(Br)cc1`, the growth was 71.4% (inactive).
The same measure for `O=C(c1ccccc1)C(Sc1ccccc1)c1ccccc1` (stereo not given): 49.2% (inactive); for `CCOC(=O)c1cc2c(n1Cc1cccc(OC)c1)-c1oncc1CC2`: 13.3% (inactive); for `CCCCCCCCCCCCCCCC(=O)N1CCN(C)CC1`: -3.08% (active).
On to `COc1ccc(Cn2cc3c(c2-c2ccccc2)CC(C)(C)c2cnoc2-3)cc1`, for which the growth was 24.5% (inactive).
On to `FC(F)(F)c1ccc(-c2ncc(-c3ccc(C(F)(F)F)cc3)c(NCc3cc(C(F)(F)F)cc(C(F)(F)F)c3)n2)cc1`, for which the growth is 83.7% (inactive).
The same measure for `O/N=C1\CCC2CCCCC2C1` (stereo not given): 87.1% (inactive); for `CC(=O)N(O)c1ccc(/C=C/c2ccccc2)cc1`: 9.19% (active).
On to `O=C(O)CN1C(=O)C=CC1=O`, for which the growth was 109% (inactive).
The same measure for `NC(=O)c1ccc(Br)o1`: 97.4% (inactive); for `C[C@]12CC[C@H]3[C@@H](CCC4=CC(=O)CC[C@@]43C)[C@@H]1CC[C@@H]2c1csc(N)n1`: 26.4% (inactive).
For the compound `Oc1ccccc1-c1nnc(Cn2c(Cc3cccc4ccccc34)nc3ccccc32)o1`, the growth is 94.8% (inactive).
Then `COc1ccc(-c2nnc(COc3ccc(NC(=O)Nc4ccccc4)cc3F)o2)cc1`, with 36.1% (inactive).
Then `C=CCNC(=S)NN`, with 54.6% (inactive); and `Cc1ccccc1C1=N[C@@H](Cc2ccccc2)C(=O)c2c(nc3ccccn23)N1`, with 122% (inactive); and `CCCCn1c(=O)[nH]c2c(c1=O)C(c1ccc(Cl)cc1)c1c([nH]c(=O)n(CCCC)c1=O)N2`, with 106% (inactive).
Then `CC1(C)CNC(=O)N1`, with 95.2% (inactive); and `N#CC1C=Cc2c(ccc3ccccc23)N1C(=O)c1ccccc1` (stereo not given), with 13.9% (inactive); and `COc1ccc(-c2ccccc2)cc1C(=O)c1ccc(-c2ccccc2)cc1`, with 23.8% (inactive).
For `CC1=CC2OC34COC3CC(OC(=O)C(F)(F)F)C4(C)C2(C)CC1` (stereo not given), the growth was 99.3% (inactive).
The same measure for `COc1ccc(C(=O)/C=C/c2cc(-c3ccc4c(c3)OCO4)n[nH]2)cc1OC`: -5.36% (active).
In the case of `CCOC(=O)[C@@H](Cc1ccccc1)NC(=O)c1[nH]c2ccc(Cl)cc2c(=O)c1C`, the growth is 61.3% (inactive).
Consider `c1ccc(COCC[P+](c2ccccc2)(c2ccccc2)c2ccccc2)cc1`, for which the growth was -15.6% (active).
Then `O=C(Cn1ccc(=O)[nH]c1=O)c1ccc([N+](=O)[O-])o1`, with 73.9% (inactive).
